# This is one part of a sample in which hits are shown more often than they occur.
# ST2 inh: blocks human ST2 binding to IL-33 | Q01638 | AlphaLISA ST2-Fc/biotin-IL-33 interaction, 1 h | inhibition, % for hits at 17 µM | 78,000 compounds, 2.3% hits | AID 1259354; in the data active = inhibition above about 30%
# Target sequence (Q01638 whole entry, looked up): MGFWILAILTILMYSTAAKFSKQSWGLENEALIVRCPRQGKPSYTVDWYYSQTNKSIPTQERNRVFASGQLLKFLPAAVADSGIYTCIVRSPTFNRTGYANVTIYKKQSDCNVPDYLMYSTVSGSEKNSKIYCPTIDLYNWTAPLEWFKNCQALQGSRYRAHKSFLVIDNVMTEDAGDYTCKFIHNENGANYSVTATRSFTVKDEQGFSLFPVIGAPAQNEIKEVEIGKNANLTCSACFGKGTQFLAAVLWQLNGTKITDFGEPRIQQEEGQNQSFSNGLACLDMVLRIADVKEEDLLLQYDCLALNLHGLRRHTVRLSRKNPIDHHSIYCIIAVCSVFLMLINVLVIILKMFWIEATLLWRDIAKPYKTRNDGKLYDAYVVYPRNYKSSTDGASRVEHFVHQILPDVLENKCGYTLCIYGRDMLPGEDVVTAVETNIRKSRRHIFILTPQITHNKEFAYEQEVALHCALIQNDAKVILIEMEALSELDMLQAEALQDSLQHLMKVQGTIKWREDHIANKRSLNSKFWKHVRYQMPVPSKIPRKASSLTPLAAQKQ
# A number is an active result; i = inactive; ! = a repeat was not active.
SMILES,ST2 inh
O=C(Nc1ccsc1)N[C@H]1C[C@H]2C(=O)NC[C@@H](CCC(=O)N3CCN(c4ccccn4)CC3)N2C1,52%
CSC1=N/C(=C\c2ccc(C(=O)O)cc2)C(=O)S1,i
CCN(CC)c1ccc(CN2CCN(C)CC2)cc1,56.0%
Cc1ccc(NC(=O)c2ccc([N+](=O)[O-])cc2)cc1F,i
O=[N+]([O-])c1ccccc1S(=O)(=O)NCc1cccnc1,i
CCOc1ccc(/C=C2\N=C(SC)SC2=O)cc1,44%
COc1ccc(C2C(C(=O)OC3CCCCC3)=C(C)Nc3ncnn32)cc1Br (stereo not drawn),i
COc1cc2c(cc1OC)C(C(=O)N1CCN(C)CC1)C(c1ccc(SC)cc1)N(C)C2=O (stereo not drawn),i
Cc1cc(Cl)ccc1N1C(=O)C(N2C(=O)c3ccc([N+](=O)[O-])cc3C2=O)C1c1cccs1 (stereo not drawn),39%
COCCNC(=O)c1ccc(OC2CCN(CC3CC=CCC3)CC2)c(Cl)c1 (stereo not drawn),i
COc1ccc2cc(C(=O)Nc3ccccc3)c(=Nc3ccc(C#N)cc3)oc2c1,i
C#CCSc1nc2sc(C)c(C)c2c(=O)n1-c1ccccc1,i
Cc1cc2nc(COc3ccc(Cl)cc3NC(=O)c3ccc4c(c3)OCO4)cc(=O)n2o1,i
Brc1ccccc1CN1CCN(c2ccccn2)CC1,i
Oc1oc(-c2ccccc2F)nc1C=Nc1cc(Cl)c(Cl)cc1Cl,i
Cc1ccc(C(=O)Nc2ncc(S(=O)(=O)c3ccc([N+](=O)[O-])cc3)s2)cc1C,i
O=S(=O)(c1cccc(Cl)c1Cl)N1C[C@@H]2[C@H](C1)[C@H]1CC[C@@H]2O1,i
Cc1ccccc1CN1CCC(CNC(=O)c2cccn(C)c2=O)C1 (stereo not drawn),i
COc1cc(/C=C/C(=O)O)cc(OC)c1OC,i
O=C(ON1C(=O)c2ccccc2C1=O)c1ccc([N+](=O)[O-])cc1,i
O=C1C=C(Nc2ccc(O)cc2)C(=O)c2ccccc21,42%
COc1ccc(N2CC(C(=O)Nc3ccc(Br)cc3)CC2=O)cc1 (stereo not drawn),i
Cc1ccc(N2C(=O)c3ccc(Br)cc3C2=O)c(Cl)c1,i
CC(=O)N1N=C(c2ccc(C)cc2)OC12CCCC2,i
COC(=O)[C@@H]1Cc2ncn(C(C)C)c2CN1S(=O)(=O)c1ccc(OC)cc1,i
SMILES,ST2 inh
O=C(NC1CCCCCC1)c1ccc2nc3ccc(Cl)cc3c(=O)n2c1,i
Cc1ccc(C(=O)Nc2cccc([N+](=O)[O-])c2)cc1Cl,i
CCOC(=O)C1C2C=CC3(CN(C(C)CC)C(=O)C13)O2 (stereo not drawn),i
Cc1ccc(NCC(=O)c2ccc([N+](=O)[O-])cc2)cc1,36.0%
COC(=O)c1cccc(N2C(=O)C3C4C=CC(O4)C3C2=O)c1 (stereo not drawn),i
COc1cc2c(cc1OC)C(c1ccc(OCc3ccccc3)cc1)CC(=O)N2 (stereo not drawn),i
Cc1ccccc1Cn1cc(NC(=O)c2cc(CC(C)C)on2)cn1,i
Cc1nonc1OCC(C)(C)Nc1ccc(C(F)(F)F)cc1[N+](=O)[O-],36.0%
N#Cc1c(-n2cccc2C=O)sc2c1CCCC2,i
Cc1nnc(CN2CCOc3c(O)cc(-c4csc5ccccc45)cc3C2)o1,i
COc1cc(OC)cc(C(=O)Nc2ccc(Nc3nc(C)cc(N(C)C)n3)cc2)c1,i
N#Cc1c(-c2ccccc2)nc(N2CCCC2)[nH]c1=O,i
Cc1ccc(NC(=O)c2cccc(S(=O)(=O)N3CCCCC3)c2)cc1,i
Cc1ccc(C(=O)Nc2ccc(-c3nc4ncccc4o3)cc2)cc1C,i
O=C(Cc1ccncc1)NCc1cccnc1Oc1ccccc1,i
CCOC(=O)C1=C(C)NC(=O)NC1c1ccc(-c2cc(Cl)cc(Cl)c2)o1 (stereo not drawn),i
COc1ccc(C2=NN(C(=O)CCC(=O)O)C(c3ccc(C)cc3)C2)cc1OC (stereo not drawn),i
CCN(CC)[C@H]1[C@@H]2OC[C@@H](O2)[C@@H](NC(=O)NC2CCCCC2)[C@@H]1O,i
CCN(CC)c1ccc(NC(=O)CCN2C(=O)c3ccccc3C2=O)cc1,i
Cc1ccc(CNC(=O)CN2C(=O)/C(=C/c3ccccc3F)Sc3ccccc32)cc1,i
COc1ccccc1N1CCN(c2ncnc3sc(C(=O)O)c(C)c23)CC1,40%!
COc1cc(OC)c(C2C(C#N)=C(N)Oc3n[nH]c(C(C)C)c32)c(OC)c1 (stereo not drawn),i
COc1cc(NC(=O)NC[C@H]2O[C@@H](CO)[C@@H](O)[C@@H]2N(C)Cc2ccccc2)cc(OC)c1,i
NC(=O)c1ccnc(-c2ccc(Cl)c(Cl)c2)c1,i
Cc1ccc(-c2cc(C(=O)NN)c3ccccc3n2)s1,i
Cc1ccc(Cl)cc1NC1=CC(=NS(=O)(=O)c2cccs2)c2ccccc2C1=O,56%
Cc1cc(N2CCC(C)CC2)nc2ccc(NC(=O)c3ccc4c(c3)OCO4)cc12,i
O=[N+]([O-])c1cc(C=Nc2cccc(I)n2)ccc1Br,i
